This is a sample that favours compounds with a hit; in the whole collection about 5.3% have one here.
JMJD2A Tudor – JMJD2A Tudor domain (human) inhibition | 390,000 compounds, 4.4% hits | Potency, µM (doses to about 114 µM), without a hit: top-dose activity change, negative = inhibition, usual class: inhibitors | AlphaScreen JMJD2A-Tudor / H3K4me3 peptide binding | O75164; also: potency is read from the fitted curve at half-maximal effect; % is scaled to controls: 0 for no effect and ±100 for the full control effect; nearly all actives have a fitted effect of over 50% in size
BAZ2B inh – BAZ2B (human) inhibition | Q9UIF8 | AlphaScreen BAZ2B-H3K14Ac peptide displacement | Potency, µM (highest dose often 114 µM), inactives show top-dose activity change, negative = inhibition, actives largely listed as inhibitors | 360,000 compounds, 4.4% hits | AID 504333; also: potency is read from the fitted curve at half-maximal effect; % is scaled to controls: 0 for no effect and ±100 for the full control effect; nearly all actives have a fitted effect of over 60% in size
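In this displacement format the biotinylated H3(5-23) peptide acetylated at Lys14 serves as ligand at 50 nM, with BAZ2B at 50 nM in PBS pH 7.4 containing 0.01% Tween-20. Donor and acceptor beads are 10 ug/mL final.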
TDP1 inh – blocks human tyrosyl-DNA phosphodiesterase 1. recombinant TDP1, AlphaScreen DNA substrate cleavage. Potency, µM (titrated, usually from 130 µM), for inactives: top-dose activity change, negative = inhibition, hits mostly inhibitors. 350,000 compounds, 0.28% hits. AID 485290; also: potency is read from the fitted curve at half-maximal effect; % is scaled to controls: 0 for no effect and ±100 for the full control effect; nearly all actives have a fitted effect of over 40% in size
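Enzyme-compound mixtures sat 15 min at room temperature, followed by a 5 min reaction with 15 nM final substrate and 10 min with AlphaScreen beads. Recombinant human Tdp1 was used at 1 nM final.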
Six1-Eya2 inh – inhibitors of human Six1/Eya2 interaction; Q15475+O00167; AlphaScreen GST-Six1/His-Eya2 binding, biochemical; stronger effect = lower value; activity change, % (no concentration beside the values); 360,000 compounds, 0.56% hits; in the data active = activity change below about -65%; inconclusive = mostly about -30% to -63%; also: % is scaled to controls: 0 for no effect and ±100 for the full control effect
Target sequence (O00167 whole entry, looked up): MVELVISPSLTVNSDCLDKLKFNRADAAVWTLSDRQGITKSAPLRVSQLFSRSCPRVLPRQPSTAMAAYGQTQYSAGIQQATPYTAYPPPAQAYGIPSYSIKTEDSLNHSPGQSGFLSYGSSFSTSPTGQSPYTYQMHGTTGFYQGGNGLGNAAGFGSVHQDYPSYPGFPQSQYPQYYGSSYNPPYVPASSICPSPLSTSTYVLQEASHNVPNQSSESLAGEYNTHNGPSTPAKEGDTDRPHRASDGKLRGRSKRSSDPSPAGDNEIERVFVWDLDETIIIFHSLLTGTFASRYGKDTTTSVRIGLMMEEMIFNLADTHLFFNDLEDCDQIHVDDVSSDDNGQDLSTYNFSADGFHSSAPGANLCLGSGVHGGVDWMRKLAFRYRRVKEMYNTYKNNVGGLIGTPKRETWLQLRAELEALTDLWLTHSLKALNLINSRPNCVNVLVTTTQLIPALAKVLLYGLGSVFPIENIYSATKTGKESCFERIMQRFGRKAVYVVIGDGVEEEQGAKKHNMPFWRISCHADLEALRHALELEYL
Target sequence (Q15475 whole entry, looked up): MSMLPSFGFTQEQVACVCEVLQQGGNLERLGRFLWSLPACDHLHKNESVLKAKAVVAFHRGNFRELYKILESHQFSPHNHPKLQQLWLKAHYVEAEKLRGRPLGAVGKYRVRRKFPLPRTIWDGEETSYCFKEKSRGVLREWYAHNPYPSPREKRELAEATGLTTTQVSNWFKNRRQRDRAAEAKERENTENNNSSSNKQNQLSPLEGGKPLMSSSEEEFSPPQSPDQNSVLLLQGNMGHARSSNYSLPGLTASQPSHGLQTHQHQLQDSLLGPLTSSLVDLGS
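AlphaScreen luminescence read after one hour at 37 °C in darkness. Pin-transferred compounds met GST-Six1 and His-Eya2 protein (5X stock 250 nM/500 nM) plus glutathione donor and Ni-chelate acceptor beads (5X, 50 ug/mL).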
HP1b chromo inh – HP1-beta chromodomain-methylated histone interaction inhibition. P83916. AlphaScreen HP1-beta / biotin-H3K9me3 peptide binding. Potency, µM (series often up to 114 µM), for the others: top-dose activity change, negative = inhibition, usual class: inhibitors. 390,000 compounds, 0.56% hits. AID 540317; also: potency is read from the fitted curve at half-maximal effect; nearly all actives have a fitted effect of over 70% in size
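AlphaScreen: HP1-beta (50 nM) preformed 30 min with biotin-H3(1-18)K9me3 peptide (50 nM) in PBS pH 7.4, 0.01% Tween-20. Compound added for 30 min at RT, then streptavidin donor/nickel chelate acceptor beads (10 ug/mL) for 30 min.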
CtBP-E1A inh – CtBP/E1A binding inhibition; 340,000 compounds, 0.49% hits; AID 651724; AlphaScreen GST-E1A/His-CtBP binding, 1536-well; stronger effect = lower value; activity change, % (test concentration not listed); in the data active = activity change below about -65%; inconclusive = mostly about -30% to -63%; also: % is scaled to controls: 0 for no effect and ±100 for the full control effect
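In 5 uL wells, 23 nL compound meets equimolar GST-E1A and His-CtBP (5X stock 125 nM each) for 2 h, 37 °C. Beads (5X, 50 ug/mL) then 1 h, 37 °C, dark.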
The depositor's hits bear a star; ? = inconclusive; . = not tested or not shown; [ ] = remark or other dose. Unless noted, calls follow the shape of the dose curve; as a rule, active = well fitted inhibition curve with a large enough effect; inconclusive = small, poorly fitted or top-dose-only effect; inactive = no such curve, though single readings can be large or run the other way.

SMILES | JMJD2A Tudor | BAZ2B inh | TDP1 inh | Six1-Eya2 inh | HP1b chromo inh | CtBP-E1A inh
COc1cc(/C=N/S(=O)(=O)CCc2ccccc2)ccc1O | -10% | -4% | 3% | -7 | 19% | 10
COc1cc2sc3cc(NCc4ccc5c(c4)OCO5)ccc3c(=O)c2cc1OC | -15% | . | 1% | -6 | 32% | -3
O=C1Nc2ccccc2C(=O)C1(Cl)Cc1ccccc1 (stereo unspecified) | 50µM* | 79µM* | 8% | 1 | ? | -7
C/C(=N\NC(=O)c1cccc(Br)c1)c1ccccn1 | 22µM* | 3.5µM* | 5% | -90* | 29% | -3
Cc1c(C)n(Cc2ccc(F)cc2)c2ccc(C(=O)NCCCN3CCOCC3)cc12 | 45µM* | 28µM* | 9% | -18 | ? | -24
COc1ccccc1CNC(=O)CN1C(=O)CSc2ccc(S(=O)(=O)N(C)C)cc21 | 30% | 4% | 0% | . | 36% | .
O=C(c1ccccc1Br)N(Cc1ccccc1F)C1CCS(=O)(=O)C1 (stereo unspecified) | -12% | -2% | 9% | . | 43% | .
O=C(N/N=C/c1cc([N+](=O)[O-])ccc1O)c1c[nH]c2ccccc12 | -14%[11.4 µM] | 3% | 12% | -86* | 51% | -78*
COc1ccc(-n2cc(C(=O)N(C)c3cc(C)ccc3OC)c3ccccc3c2=O)cc1 | -13% | ? | 10% | . | 25% | .
CCOC(=O)C1CCCN(C(=O)CC(C)c2ccccc2)C1 (stereo unspecified) | -11% | 5% | -11% | 2 | 25% | 2
OC(COC(c1ccc(F)cc1)c1ccc(F)cc1)CN1CCCC(C(F)(F)F)C1 (stereo unspecified) | 3.5µM* | 50µM* | . | 6 | ? | 0
O=[N+]([O-])c1cc(/C=N/N2CCN(c3ccccc3)CC2)ccc1Cl | -3% | ? | 2% | -7 | 38% | -5
CC1CCc2ccccc2N1C(=O)c1cccs1 (stereo unspecified) | 56µM* | 7% | 7% | 3 | ? | 5
COc1ccc(NC(=O)NC(C)(C(F)(F)F)C(F)(F)F)cc1 | 16µM* | -3%[57.1 µM] | 1% | -1 | -3% | -7
O=C(CSc1nc2ccccc2c2nc(-c3ccccc3)nn12)Nc1ccc(F)cc1 | -22% | -5% | 9% | . | 42% | .
COc1ccc(NC(=O)c2cnn(-c3ccccc3)c2C)cc1 | -8% | -5% | . | 3 | 28% | .
C#CCOCCOCCOCCNc1nc(N2CCN(C(=O)[C@H](Cc3ccc(O)cc3)n3cc([C@@H](N)C(C)CC)nn3)CC2)nc(N2CCN(C(=O)[C@H](Cc3cc4ccccc4[nH]3)n3cc([C@@H](N)CC(C)C)nn3)CC2)n1 (stereo partly specified) | 45µM* | 35µM* | 5% | -21 | ? | -24
COc1ccc(-c2n[nH]c(=S)n2Cc2ccco2)cc1 | 14µM* | -38% | 4% | -1 | 14% | 6
COc1ccc(C)cc1-n1c(-c2ccc(Cl)cc2)cc2c1CC(C)(C)CC2=O | ? | ? | 7% | . | -13% | .
O=C(COC(=O)c1ccc(O)cc1)NCCCc1ccccc1 | -17% | -4% | 5% | 20 | 24% | 10
COc1ccc(-c2ccc(=O)n(CC(=O)Nc3ccccc3C(F)(F)F)n2)cc1 | -5% | 4% | 2% | . | 13% | .
CCOc1ccccc1CNC(=O)c1cnc2sc(N3CCC(C)CC3)nn2c1=O | -18% | -1% | 3% | . | -5% | .
Cc1cc(N2C(=O)c3ccc(C(=O)Nc4ccc(O)cc4C(=O)O)cc3C2=O)no1 | -35% | 79µM* | 12% | -2 | 17% | 1
COc1ccccc1NS(=O)(=O)c1cc(N)ccc1N1CCOCC1 | -31% | . | 4% | -2 | ? | 3
O=C(O)c1nc2ccccc2nc1C(=O)O | 20µM* | 79µM* | -8% | 3 | -20% | -3
SMILES | JMJD2A Tudor | BAZ2B inh | TDP1 inh | Six1-Eya2 inh | HP1b chromo inh | CtBP-E1A inh
COc1ccc(-c2ccc(/C=C3\C(=O)N(c4ccccc4)N=C3c3ccccc3)o2)c([N+](=O)[O-])c1 | ? | 8.9µM* | 7% | -3 | 3.5µM* | -3
Oc1ccccc1/C=N/Nc1cc(N2CCCC2)nc(N2CCCC2)n1 | 28µM* | 25µM* | 11% | ? | ? | 0
Cc1ccc(-c2nc(C#N)c(N3CCCCC3)o2)cc1 | -21% | ? | 4% | -22 | -13% | -25
CC1CC(C)CN(CCOc2cccc(Cl)c2Cl)C1 (stereo unspecified) | 79µM* | ? | -4% | 2 | ? | 6
O=C(COc1ccccc1)NC(NC(=S)Nc1ccccc1C(=O)O)C(Cl)(Cl)Cl (stereo unspecified) | 32µM* | -8% | -6% | -17 | ? | -28
CCC(=O)N(Cc1cc(=O)[nH]c2ccccc12)c1cccc(C)c1 | 79µM* | -5% | 3% | -11 | 2% | -1
COCc1cc(C)nc2sc3c(c12)NC(c1ccc(O)cc1)N(c1ccc(C)cc1)C3=O (stereo unspecified) | -14% | 11% | -2% | . | 41% | .
COC(=O)CC(=O)CSc1nc2cc(C(=O)NC(C)C)ccc2c(=O)n1CCc1ccccc1 | 11% | -3% | 5% | . | 50% | .
CCC(=O)Nc1ccccc1-c1nc2ccccc2n(CC(=O)c2ccc(Br)cc2)c1=O | -20% | -4% | 3% | . | 27% | .
CC(=O)c1ccc(NC(=O)C(C)N2CCN(C/C=C/c3ccccc3)CC2)cc1 (stereo unspecified) | -21% | ? | 3% | -6 | 6% | 23
O=C(c1ccco1)N(CCC(c1ccccc1)c1ccco1)Cc1ccccc1 (stereo unspecified) | 56µM* | 50µM* | 1% | -26 | -1% | 0
O=C(c1cccs1)N1CCc2c([nH]c3ccccc23)C1c1ccccn1 (stereo unspecified) | ? | ? | . | -9 | -1% | -28
Nc1nnnn1CC(=O)N/N=C/c1cc([N+](=O)[O-])ccc1O | 20µM* | 19% | 9% | -87* | 30% | -81*
Cn1c(=O)c2[nH]c(N=NNc3ccccc3F)nc2n(C)c1=O | 7.9µM* | 20µM* | . | -3 | 20µM* | -1
COc1ccc(-n2ncc(C(=O)N3CCN(c4ccccn4)CC3)c2C2CCN(C(=O)OC(C)(C)C)CC2)cc1 | -6% | 8%[57.1 µM] | -1% | . | 19% | .
COc1cc(NS(=O)(=O)c2ccc3c(c2)CCCN3C(C)=O)cc(OC)c1OC | -5% | 0% | 2% | . | 22% | .

Source: PubChem
